This is part of a sample that, as a whole, favours compounds with a hit. Of some 83,000 tested, about 20% had one in any assay.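 Percent growth is the endpoint: 0 to 100 indicates growth inhibition (40 means 60% inhibition), 0 means no net growth, and negative values indicate cell death.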 A number with no mark means an inactive call. The source made the active and inactive calls. The calls were made as follows: active = growth percent below 10; inactive = the rest.

Some test systems named below: DU-145 prostate; K-562 leukemia; MALME-3M melanoma; MDA-MB-231 breast; RXF 393 renal; SF-268 CNS; SF-295 CNS; SF-539 CNS; UACC-257 melanoma.
Common to all, as to assay: NCI-60 one-dose screen, 48 h (100 = growth as untreated, 0 = no growth, -100 = all killed)
Holding throughout (conditions): 10 µM

Consider `Cc1c(O)cnc2nn(-c3ccccc3)c(=N)n12`, for which the growth with DU-145 prostate was 110%; with K-562 leukemia, 101%; in the test on MALME-3M melanoma, 124%; in the test on MDA-MB-231 breast it was 103%; with RXF 393 renal, 111%; in the test on SF-268 CNS, 113%. The growth in the test with SF-295 CNS is 99.1%; in the test with SF-539 CNS, 99.6%.

Turning to `COc1cc(C2NC(=O)C(C#N)=C(Nc3cccc(C)c3)S2)ccc1O` (stereo not drawn), the growth in the test with DU-145 prostate was 122%; in the test with K-562 leukemia, 93.8%; in the test on MALME-3M melanoma, 108%; in the test on MDA-MB-231 breast, 99.2%; in the test with RXF 393 renal it was 103%; in the test on SF-268 CNS, 109%. The growth with SF-295 CNS is 101%; in the test on SF-539 CNS, 90.4%; in the test with UACC-257 melanoma, -2.62% (active).

Take `C=CCNc1ccccc1`: the growth was 122% with DU-145 prostate; 113% in the test with K-562 leukemia; 124% in the test on MALME-3M melanoma; 86.7% in the test with MDA-MB-231 breast; 113% in the test with RXF 393 renal; 104% in the test on SF-268 CNS. Moreover, the growth in the test with SF-295 CNS was 138%; with SF-539 CNS it was 104%; in the test with UACC-257 melanoma it was 102%.

Regarding `CCC(C)(C)C1CCC(O)CC1` (stereo not drawn), the growth was 107% in the test on DU-145 prostate; 110% in the test with K-562 leukemia; 96.4% in the test on MALME-3M melanoma; 94.9% with MDA-MB-231 breast; 109% in the test with RXF 393 renal; 101% with SF-268 CNS. Besides, the growth in the test on SF-295 CNS is 114%; in the test on SF-539 CNS, 104%; with UACC-257 melanoma, 99.8%.

Turning to `CCCC1(c2ccccc2)NC(=O)NC1=O` (stereo not drawn), the growth with DU-145 prostate is 108%; in the test with K-562 leukemia it was 135%; in the test on MALME-3M melanoma, 121%; in the test with MDA-MB-231 breast, 95.2%; in the test with RXF 393 renal, 109%; in the test on SF-268 CNS, 98.3%. The growth in the test on SF-295 CNS was 122%; in the test on SF-539 CNS it was 100%; in the test with UACC-257 melanoma, 108%.

Regarding `Nc1nc(N)c(N=Nc2ccc(C(=O)O)cc2)c(N)n1`, the growth was 111% in the test on DU-145 prostate; 108% in the test on K-562 leukemia; 106% in the test on MALME-3M melanoma; 107% with MDA-MB-231 breast; 113% with RXF 393 renal; 107% in the test with SF-268 CNS. Also, the growth in the test with SF-295 CNS is 104%; in the test on SF-539 CNS, 101%; in the test on UACC-257 melanoma, 30.9%.

`CO[C@H]1C[C@@H]2CC[C@@H](C)[C@@](O)(O2)C(=O)C(=O)N2CCCC[C@H]2C(=O)O[C@H]([C@H](C)C[C@@H]2CC[C@@H](O)[C@H](OC)C2)CC(=O)[C@H](C)C=C(C)[C@@H](O)[C@@H](OC)C(=O)[C@H](C)C[C@H](C)/C=C/C=C/C=C1C`: the growth was 32.4% in the test with DU-145 prostate; 51.5% in the test on K-562 leukemia; 35.9% in the test with MALME-3M melanoma; 75.9% with MDA-MB-231 breast; 14.1% in the test with RXF 393 renal; 56.2% with SF-268 CNS. For the same molecule, the growth with SF-295 CNS is 23%; in the test on SF-539 CNS, 30.4%; with UACC-257 melanoma, 37.3%.

As for `CC(=O)c1ccc(C)c(N)c1`, the growth is 110% with DU-145 prostate; 102% in the test on K-562 leukemia; 107% in the test with MALME-3M melanoma; 115% with MDA-MB-231 breast; 111% with RXF 393 renal; 100% in the test with SF-268 CNS. Further, the growth in the test with SF-295 CNS was 101%; with SF-539 CNS, 101%; in the test on UACC-257 melanoma it was 102%.

As for `CC(=O)Oc1ccc(Br)cc1C(=O)O`, the growth with DU-145 prostate was 120%; with K-562 leukemia it was 109%; in the test with MALME-3M melanoma, 98.2%; in the test on MDA-MB-231 breast it was 118%; in the test on RXF 393 renal, 98.8%; in the test with SF-268 CNS it was 106%. Further, the growth is 109% in the test with SF-295 CNS, 93.2% in the test with SF-539 CNS and 101% in the test with UACC-257 melanoma.

`O=C(c1ccc(Cl)cc1)c1ccccc1Cl`: the growth in the test with DU-145 prostate is 123%; with K-562 leukemia, 96.8%; with MALME-3M melanoma, 103%; in the test on MDA-MB-231 breast, 101%; in the test with RXF 393 renal it was 93.3%; in the test with SF-268 CNS it was 111%. The growth was 92.3% with SF-295 CNS, 89% with SF-539 CNS and 93.6% in the test on UACC-257 melanoma.

As to `OCCN1CCOCC1`, the growth was 124% in the test with DU-145 prostate; 114% in the test with K-562 leukemia; 114% in the test on MALME-3M melanoma; 113% in the test with MDA-MB-231 breast; 119% in the test with RXF 393 renal; 117% in the test on SF-268 CNS. Moreover, the figures for the growth with SF-295 CNS, in the test with SF-539 CNS and in the test with UACC-257 melanoma were 110%, 111% and 99.7%, respectively.

For the molecule `Oc1ccccc1-c1nnco1`, the growth in the test on DU-145 prostate is 99.7%; in the test on K-562 leukemia, 75.4%; in the test with MALME-3M melanoma, 96.2%; with MDA-MB-231 breast, 84.4%; in the test with RXF 393 renal, 74%; in the test with SF-268 CNS, 65.4%. Also, the growth is 112% in the test on SF-295 CNS, 89.9% in the test on SF-539 CNS and 97.3% with UACC-257 melanoma.

As to `CCOC(=O)c1cc2cccc(OC)c2oc1=O`, the growth was 123% in the test on DU-145 prostate; 99% with K-562 leukemia; 115% with MALME-3M melanoma; 107% in the test with MDA-MB-231 breast; 122% with RXF 393 renal; 111% in the test on SF-268 CNS. In addition, the growth in the test on SF-295 CNS was 130%; in the test on SF-539 CNS, 107%; in the test with UACC-257 melanoma, 98.2%.

Turning to `COc1ncnc2c1cnn2C`, the growth in the test with DU-145 prostate is 111%; in the test with K-562 leukemia, 115%; in the test with MALME-3M melanoma it was 126%; in the test with MDA-MB-231 breast it was 100%; in the test with RXF 393 renal it was 114%; in the test with SF-268 CNS it was 101%. The growth with SF-295 CNS is 112%; with SF-539 CNS, 96.8%; with UACC-257 melanoma it was 106%.

For `CC(=O)OC(OC(C)=O)C1CCCO1` (stereo not drawn), the growth in the test with DU-145 prostate is 112%; in the test on K-562 leukemia it was 135%; in the test on MALME-3M melanoma it was 112%; in the test with MDA-MB-231 breast, 91.8%; in the test on RXF 393 renal, 115%; with SF-268 CNS, 97.8%. Also, the figures for the growth with SF-295 CNS, with SF-539 CNS and with UACC-257 melanoma were 112%, 100% and 98%, respectively.

Turning to `CCCCCCCCOC(=O)c1ccccn1`, the growth is 102% with DU-145 prostate; 115% in the test on K-562 leukemia; 117% in the test with MALME-3M melanoma; 95.2% in the test on MDA-MB-231 breast; 116% with RXF 393 renal; 97.6% in the test on SF-268 CNS. The growth with SF-295 CNS is 133%; in the test with SF-539 CNS, 96.9%; in the test with UACC-257 melanoma it was 107%.

(Values after PubChem BioAssay (NCI).)
